We go through 8 compounds from PubChem BioAssay (NCI).

Molecules are shown by their SMILES. The panel holds about 83,000 compounds, 20% with a hit somewhere; the sample as a whole holds those more often.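 How to read the values: 0–100, growth inhibition (40 = 60% inhibited); 0, no net growth; -100 to 0, cell death (-40 = 40% of starting cells died; -100 = all dead).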 Values without a mark were called inactive. The source made the active and inactive calls. Rule for the calls: active = growth percent below 10; inactive = the rest.

Some test systems named below: HCT-15 colon; HT29 colon; SNB-75 CNS; SNB-19 CNS; U251 CNS; PC-3 prostate; SK-MEL-5 melanoma; UACC-62 melanoma; LOX IMVI melanoma; SK-MEL-28 melanoma; SK-MEL-2 melanoma; EKVX NSCLC; SN12C renal; UO-31 renal; TK-10 renal; ACHN renal; CAKI-1 renal; A498 renal; CCRF-CEM leukemia; MOLT-4 leukemia.
Experiment in all cases: NCI-60 one-dose screen, 48 h (100 = growth as untreated, 0 = no growth, -100 = all killed)
What all share (conditions): 10 µM unless noted

In the case of `Cc1ccc(C(=O)N/N=C/c2cccc(Oc3ccccc3)c2)cn1`, the growth with HCT-15 colon was 38.5%; in the experiment with HT29 colon it was 20%; in the experiment on SNB-75 CNS, 65.7%; with SNB-19 CNS, 65.6%; in the experiment with U251 CNS it was 58.9%; in the experiment on PC-3 prostate it was 76.7%. Also, the growth in the experiment on SK-MEL-5 melanoma is 47.4%; in the experiment on UACC-62 melanoma it was 38.3%; in the experiment on LOX IMVI melanoma, 63.9%; in the experiment with SK-MEL-28 melanoma it was 63.7%; in the experiment with SK-MEL-2 melanoma it was 44.5%; with EKVX NSCLC it was 77.4%. Also, the growth in the experiment on SN12C renal is 68.6%; with UO-31 renal, 13.9%; in the experiment with TK-10 renal, 83.3%; in the experiment on ACHN renal, 85.9%; in the experiment with CAKI-1 renal, 22.9%; in the experiment with A498 renal, 57.6%. For the same compound, the growth with CCRF-CEM leukemia is 82.3%; in the experiment with MOLT-4 leukemia, 40%.

As to `Cn1cc(C(=O)c2nc(-c3cn(C)c4ccc(F)cc34)no2)c2cc(F)ccc21`, the growth is 93.4% in the experiment on HCT-15 colon; 95.5% with HT29 colon; 87.4% in the experiment on SNB-75 CNS; 104% in the experiment on SNB-19 CNS; 98.1% with U251 CNS; 80.3% in the experiment with PC-3 prostate. Further, the growth with SK-MEL-5 melanoma was 94.2%; in the experiment on UACC-62 melanoma it was 88.4%; in the experiment on LOX IMVI melanoma, 97.4%; in the experiment with SK-MEL-28 melanoma it was 110%; in the experiment on SK-MEL-2 melanoma, 102%; with EKVX NSCLC, 107%. The growth in the experiment on SN12C renal was 91.9%; in the experiment on UO-31 renal it was 63%; with TK-10 renal, 108%; in the experiment on ACHN renal, 94.1%; in the experiment with CAKI-1 renal it was 88.9%; in the experiment on A498 renal, 113%. Besides, the values for the growth with CCRF-CEM leukemia and in the experiment on MOLT-4 leukemia were 92% and 99.6%, respectively.

For `CCOC(=O)c1cn2ncnc(Oc3ccc(NC(=O)NCCN(CC)CC)c(Cl)c3)c2c1C`, the growth was 3.71% (active) in the experiment with HCT-15 colon; 5.37% (active) with HT29 colon; 89.1% in the experiment on SNB-75 CNS; 83.2% in the experiment with SNB-19 CNS; 65.2% in the experiment on U251 CNS; 66.1% with PC-3 prostate. In addition, the growth in the experiment with SK-MEL-5 melanoma was 46.6%; with UACC-62 melanoma it was -8.89% (active); in the experiment with LOX IMVI melanoma it was -32.7% (active); in the experiment on SK-MEL-28 melanoma, -77.4% (active); in the experiment on SK-MEL-2 melanoma it was 112%; with EKVX NSCLC, 77.2%. The growth with SN12C renal was 68.3%; in the experiment with UO-31 renal it was 57%; in the experiment on TK-10 renal, 110%; in the experiment on ACHN renal, 88.2%; in the experiment with CAKI-1 renal, 68.8%; in the experiment on A498 renal, 90.3%. The growth in the experiment on CCRF-CEM leukemia was 35.5%; with MOLT-4 leukemia, 49.2%.

Consider `BrCCCc1n(Cc2ccc3ccccc3c2)c2ccccc2[n+]1Cc1ccc2ccccc2c1`, for which the growth in the experiment with HCT-15 colon is -60.6% (active); in the experiment on HT29 colon it was -50.8% (active); with SNB-75 CNS, -71.5% (active); with SNB-19 CNS it was -33.3% (active); in the experiment on U251 CNS, -91.9% (active); in the experiment on PC-3 prostate, -69.1% (active). Also, the growth with SK-MEL-5 melanoma was -95.3% (active); in the experiment on UACC-62 melanoma, -76.2% (active); with LOX IMVI melanoma it was -93.8% (active); in the experiment with SK-MEL-28 melanoma it was -75.8% (active); in the experiment on SK-MEL-2 melanoma, -50.8% (active); in the experiment on EKVX NSCLC, -10.7% (active). Also, the growth was -92.8% (active) in the experiment on SN12C renal; 52.8% in the experiment with UO-31 renal; -85.7% (active) in the experiment with TK-10 renal; 5.29% (active) in the experiment on ACHN renal; -90.7% (active) in the experiment with CAKI-1 renal; -32.5% (active) in the experiment on A498 renal. For the same compound, the growth in the experiment on CCRF-CEM leukemia is -41.6% (active); in the experiment on MOLT-4 leukemia it was -35.9% (active).

For the compound `CCc1ccc(Oc2c(-c3ccc(OCc4ccc(Cl)cc4)cc3O)n[nH]c2C(F)(F)F)cc1`, the growth in the experiment on HCT-15 colon was 12.8%; with HT29 colon, 86.1%; in the experiment with SNB-75 CNS, 36.6%; in the experiment on SNB-19 CNS, 25.4%; in the experiment on U251 CNS, 9.9% (active); in the experiment with PC-3 prostate it was 13.9%. Moreover, the growth in the experiment on SK-MEL-5 melanoma was -14% (active); with UACC-62 melanoma, 17.9%; with LOX IMVI melanoma it was 7.09% (active); with SK-MEL-28 melanoma, 22.9%; with SK-MEL-2 melanoma, 11.4%; with EKVX NSCLC it was 15.7%. Besides, the growth in the experiment on SN12C renal is 15.3%; with UO-31 renal it was -10.4% (active); in the experiment on TK-10 renal, 16.1%; in the experiment on ACHN renal it was 5.7% (active); with CAKI-1 renal it was 29.6%; in the experiment with A498 renal, 11.2%. Further, the growth with CCRF-CEM leukemia is 11.7%; with MOLT-4 leukemia, -3.23% (active).

Consider `CCOC(=O)C1=C(N)Oc2c(sc3c(CC)cccc23)C1c1ccc(F)cc1` (stereo not given), for which the growth was 22.4% in the experiment on HCT-15 colon; 40.4% in the experiment on HT29 colon; -2.89% (active) in the experiment with SNB-75 CNS; 35% with SNB-19 CNS; 40.6% in the experiment on U251 CNS; 26.1% in the experiment on PC-3 prostate. The growth is 61.1% in the experiment with SK-MEL-5 melanoma; 22% in the experiment with UACC-62 melanoma; 35% with LOX IMVI melanoma; 53.8% in the experiment on SK-MEL-28 melanoma; 52.1% in the experiment with SK-MEL-2 melanoma; 64.1% with EKVX NSCLC. The growth with SN12C renal was 49.1%; in the experiment with UO-31 renal, 36.2%; with TK-10 renal, 99.1%; with ACHN renal, 34.1%; in the experiment with CAKI-1 renal, 4.96% (active); in the experiment on A498 renal, -3.69% (active). The growth with CCRF-CEM leukemia was 27.6%; in the experiment on MOLT-4 leukemia it was 64.2%.

As to `CCCCNc1nc(NN2C(=O)c3cccc4cccc(c34)C2=O)nc(-n2cnc3ccccc32)n1`, the growth in the experiment with HCT-15 colon is 85.2%; in the experiment with HT29 colon, 98%; in the experiment on SNB-75 CNS it was 85.8%; in the experiment with SNB-19 CNS, 86.9%; in the experiment with U251 CNS, 69.3%; in the experiment with PC-3 prostate, 77.4%. Also, the growth with SK-MEL-5 melanoma is 75.6%; in the experiment with UACC-62 melanoma, 88.3%; in the experiment on LOX IMVI melanoma, 87.4%; in the experiment on SK-MEL-28 melanoma, 94.1%; with SK-MEL-2 melanoma, 99%; in the experiment on EKVX NSCLC, 71.8%. For the same compound, the growth was 90.5% in the experiment on SN12C renal; 44.1% in the experiment on UO-31 renal; 100% in the experiment with TK-10 renal; 81.3% in the experiment with ACHN renal; 75.6% in the experiment with CAKI-1 renal; 35.9% with A498 renal. For the same compound, the growth in the experiment on CCRF-CEM leukemia is 96.3%; with MOLT-4 leukemia it was 77.4%.

`O=c1c2cccc(F)c2sc2c(NCCCNCCO)nc3ccccc3c12`: the growth in the experiment with HCT-15 colon is 11.4%; with HT29 colon it was -39.8% (active); in the experiment on SNB-75 CNS it was 45.5%; in the experiment with SNB-19 CNS, 44.1%; with U251 CNS it was 38.8%; in the experiment on PC-3 prostate, 38.3%. Besides, the growth in the experiment on SK-MEL-5 melanoma was 71.7%; with UACC-62 melanoma, 59.8%; with LOX IMVI melanoma, -86.6% (active); in the experiment with SK-MEL-28 melanoma, 64.2%; in the experiment with SK-MEL-2 melanoma, 89.8%; in the experiment on EKVX NSCLC, 55.4%. The growth in the experiment with SN12C renal was 43.5%; in the experiment with UO-31 renal, 19%; in the experiment on TK-10 renal, 48.6%; with ACHN renal, 15.3%; with CAKI-1 renal, 3.45% (active); in the experiment with A498 renal it was 40.9%. Moreover, the values for the growth with CCRF-CEM leukemia and in the experiment on MOLT-4 leukemia were 22.7% and -6.18% (active), respectively.
